# Experimental data published in paper PMC12136788.
# Substitutions are numbered along the chain they refer to. The full ranking holds about 24,000 sequences; the median of “enrichment r” is about 0.99, and the highest 2% start at about 3.7. This is one part of a sample in which the highest values are shown more often than they occur.
# T1: UNK ZnF1-3 (human, UniProt Q9C0B0 31-174)
# T1 sequence: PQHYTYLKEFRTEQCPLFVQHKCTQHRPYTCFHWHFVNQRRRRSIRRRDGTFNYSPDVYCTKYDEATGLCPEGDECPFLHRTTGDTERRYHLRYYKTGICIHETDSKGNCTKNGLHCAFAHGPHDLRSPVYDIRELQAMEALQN
# B1: chr6:35837335:35837336:-_ENSG00000096063_ENST00000361690|hu_mus|FALSE|FALSE (ssRNA)
# RNA: GGGAGUUCUACAGUCCGACGAUCGGGCUCCUGCUCAUCCCCAGAAGGUGUAUCUGCCCGAAUGCUCUCCUCCAGCUGGGUGAUGUCCUGUCGGGUGAGUGACUGCUCUGCAGAGGAUUGGCACACCAUGGUCUCAGAGGCCGUCAACAGAGGAUUGAGCAUCA
# B2: chr2:126475859:126475860:-_ENSMUSG00000027361_ENSMUST00000110424|mus_mus|FALSE|FALSE (ssRNA)
# RNA: GGGAGUUCUACAGUCCGACGAUCAGUUUCUGAAGAAUUGGACAAUGGGGCAGAAGCUUCAGCUAAGGCAGCUAACGUAGCUAAUACUGACGUAGAGGAGUUUCCAAACUGAACAGCAGAUACUCCUGUUUCAUCUGUGAGGUUCAACAGAGGAUUGAGCAUCA
# B3: chr17:25041749:25041750:-_ENSMUSG00000024163_ENSMUST00000117509|mus_hu|FALSE|FALSE (ssRNA)
# RNA: GGGAGUUCUACAGUCCGACGAUCCGAGGGAUAGGGGCGCUUGGCCGGAGGGGGGCUGGAGGAAGAGCUGAAGAGGCGGCUGAAGAACUGCCAGAUGGUCGACUUCUUCUUCUCCUGGACGGAUGGGUGCUCUCGGGACGCUCUCAACAGAGGAUUGAGCAUCA
# B4: chr17:60770872:60770873:+_ENSG00000011028_ENST00000303375|hu_hu|hu_hu_hu_mus_True|48_48 (ssRNA)
# RNA: GGGAGUUCUACAGUCCGACGAUCUCUUUAAAAAAAAAAAAAAAAAGACAAACAAUAAUAGCACAUUUCGAGAAUCAAGAACUACAAAGAAAGGGCCGCUUUGAGUUUUUGUUCACAUCGUCCUGCACUGGGACACGGGGACUGCAACAGAGGAUUGAGCAUCA
# B5: chr17:60770872:60770873:+_ENSG00000011028_ENST00000303375|hu_hu|hu_hu_hu_mus_True|48_88 (ssRNA)
# RNA: B4 RNA with A47U, C48U, A49U, C52A, U55C
# B6: chr17:60770872:60770873:+_ENSG00000011028_ENST00000303375|hu_hu|hu_hu_hu_mus_True|1_1 (ssRNA)
# RNA: GGGAGUUCUACAGUCCGACGAUCUCUUUAAAAAAAAAAAAAAAAAGACAAACAAUAAUAGCACAUUUCGAGAAUCAAGAACUACAAUAGAGGGUCCGCUUUGAGUUUUUGUUCACAUCGUCCUGCACUGGGACACGACCAGGACAACAGAGGAUUGAGCAUCA
# B7: chr17:60770872:60770873:+_ENSG00000011028_ENST00000303375|hu_hu|hu_hu_hu_mus_True|88_88 (ssRNA)
# RNA: B4 RNA with A47U, C48U, A49U, C52A, U55C, A87U, G88A, A89G, A91G, G94U
# B8: chr17:60770872:60770873:+_ENSG00000011028_ENST00000303375|hu_hu|hu_hu_hu_mus_True|18_18 (ssRNA)
# RNA: GGGAGUUCUACAGUCCGACGAUCUCUUUAAAAAAAAAAAAAAAAAGACAAACAAUAAUAGCACAUUUCGAGAAUCAAGAACUACAAUAGAGGGUCCGCUUUGAGUUUUUGUUCACAACAUUGUCCCCUGGGACACGGGGACUGCAACAGAGGAUUGAGCAUCA
# B9: chr17:60770872:60770873:+_ENSG00000011028_ENST00000303375|hu_mus|FALSE|FALSE (ssRNA)
# RNA: B4 RNA with A87U, G88A, A89G, A91G, G94U
# B10: chr17:60770872:60770873:+_ENSG00000011028_ENST00000303375|hu_hu|hu_hu_hu_mus_True|18_88 (ssRNA)
# RNA: B8 RNA with A47U, C48U, A49U, C52A, U55C
# B11: chr17:60770872:60770873:+_ENSG00000011028_ENST00000303375|hu_hu|hu_hu_hu_mus_True|1_8 (ssRNA)
# RNA: B6 RNA with C127A, U128C, G130C, G131U, A132G, C133U, A134C, C135G, G136C
# B12: chr17:60770872:60770873:+_ENSG00000011028_ENST00000303375|hu_hu|hu_hu_hu_mus_True|18_48 (ssRNA)
# RNA: B8 RNA with U87A, A88G, G89A, G91A, U94G
# B13: chr17:60770872:60770873:+_ENSG00000011028_ENST00000303375|hu_hu|hu_hu_hu_mus_True|18_58 (ssRNA)
# RNA: B8 RNA with A77U, G78C, A86G
# B14: chr17:60770872:60770873:+_ENSG00000011028_ENST00000303375|hu_hu|hu_hu_hu_mus_True|48_58 (ssRNA)
# RNA: B4 RNA with A77U, G78C, A86G
# Target: T1, UNK ZnF1-3
# Test: nsRBNS (natural sequence RNA bind-n-seq); RBNS binding buffer (assumed for nsRBNS): 25 mM Tris pH 7.5, 150 mM KCl, 3 mM MgCl2, 0.01% Triton X-100, 500 ug/ml BSA, 20 U/ml SUPERase-In, 4 C; UNK is unkempt and MSI1 is Musashi-1; names of the RNAs are library labels; protein concentration not given here; high values mean tight binding
row,Binder,binding signal
1,B1,3.58 enrichment R
2,B2,1.31 enrichment R
3,B3,1.43 enrichment R
4,B4,3.87 enrichment R
5,B5,3.6 enrichment R
6,B6,3.11 enrichment R
7,B7,4.21 enrichment R
8,B8,4.15 enrichment R
9,B9,4.24 enrichment R
10,B10,3.34 enrichment R
11,B11,3.63 enrichment R
12,B12,3.63 enrichment R
13,B13,3.65 enrichment R
14,B14,3.59 enrichment R
